Screens as filed in PubChem.
The list is not random: actives were taken first. Their share in the collection is about 11%.
PK Bst: modulators of Bacillus stearothermophilus pyruvate kinase | purified pyruvate kinase, luminescence ATP production; ribose 5-phosphate activator present at AC10 | Potency, µM | actives 1.2% (n = 51,000) | AID 361; in the data active = potency below about 11 µM; inconclusive = mostly about 12 µM to 25 µM;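 the screen sought inhibitors and activators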;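 note: scaled between full activation by ribose 5 phosphate and full inhibition by luteolin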
HSD17B inh: inhibitors of human HSD17B10 dehydrogenase. recombinant HSD17B10, NADH fluorescence kinetic. AID 893. actives 7.6% (n = 75,000). Potency, µM (highest dose often 57.1 µM), for inactives: at the highest dose activity change, negative = inhibition, actives largely listed as inhibitors. Q99714;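 note: the protocol describes HADH2 (HSD17B10) and not the HSD17B4 of the title; nearly all actives have a fitted effect of over 70% in size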
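20 nM HADH2, pH 9.0 Tris/Tween; cpd preinc 15 min RT; start w/ 1 mM NAD+ + 90 uM b-hydroxybutyryl-CoA; kinetic fluor ex360/em450 q30s x 4 min; delta last-first.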
ERK AVP block: blocks ERK signaling stimulated by vasopressin; HEK293-V1b, vasopressin-stimulated pERK AlphaScreen; Potency, µM (top dose mostly 57.5 µM), inactives show top-dose activity, negative = inhibition, actives largely listed as inhibitors; actives 0.99% (n = 72,000); note: nearly all actives have a fitted effect of over 55% in size
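Overnight-seeded V1b-HEK293 cells in 1% FBS got compound, then vasopressin (25 nM final, 5 min, 37C), then lysis buffer. AlphaScreen detection of phospho-ERK; activity normalized to basal and full-stimulation controls.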
HADH2 inh: inhibitors of human HADH2 dehydrogenase. Q99714. recombinant HADH2, NADH fluorescence, beta-hydroxybutyryl-CoA. Potency, µM (series often up to 57.1 µM), for the others: at the highest dose activity change, negative = inhibition, actives largely listed as inhibitors. actives 3.4% (n = 73,000); note: nearly all actives have a fitted effect of over 60% in size
Target sequence (Q99714 whole entry, looked up, one chain of several): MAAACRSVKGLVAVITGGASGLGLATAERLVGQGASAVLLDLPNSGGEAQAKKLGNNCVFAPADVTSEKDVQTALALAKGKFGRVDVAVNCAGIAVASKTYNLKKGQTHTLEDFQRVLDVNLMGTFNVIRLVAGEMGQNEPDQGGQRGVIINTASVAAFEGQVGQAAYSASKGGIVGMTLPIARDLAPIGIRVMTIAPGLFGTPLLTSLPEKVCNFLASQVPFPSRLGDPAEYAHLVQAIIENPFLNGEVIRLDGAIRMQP
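Buffer 100 mM Tris-HCl pH 9.0/0.01% Tween-20; HADH2 20 nM; NAD+ 1 mM; beta-hydroxybutyryl-CoA 90 uM (all final). 15 min cpd preincubation, RT.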
15-hLO inh: inhibitors of human 15-lipoxygenase (ALOX15); P16050; purified 15hLO-1, xylenol orange hydroperoxide absorbance; Potency, µM (series often up to 57.1 µM), inactives show at the highest dose activity change, negative = inhibition, usual class: inhibitors; actives 1.4% (n = 74,000); AID 887; note: nearly all actives have a fitted effect of over 55% in size
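Hydroperoxide formed from arachidonic acid (50 uM) by purified human 15hLO-1 (40 nM) oxidizes ferrous iron, and the ferric-xylenol orange complex is read at 573 versus 405 nm. Compounds were preincubated 15 min; reaction ran 6 min at room temperature.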
Luciferase inh: inhibitors of firefly luciferase. Potency, µM (titrated, usually from 57.1 µM), for the others: at the highest dose activity change, negative = inhibition, usual class: inhibitors. AID 411. actives 2.2% (n = 72,000). P08659. purified firefly luciferase, luminescence, 8 min; note: nearly all actives have a fitted effect of over 40% in size
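Luminescence read-out after 8 min at room temperature; enzyme reaction used luciferin plus 10 uM ATP (linear range) in imidazole buffer pH 7.2 with KCl, MgCl2, Tween 20 and BSA. Each sample was run as a titration.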
An asterisk follows results filed as active; i = inactive; ? = inconclusive; . = not tested or not shown; [ ] = remark or other dose. Unless noted, calls come from the whole dose curve; as a rule, active = well fitted curve in the direction sought with a large enough effect; inconclusive = small, poorly fitted or top-dose-only effect, or another doubt; inactive = no such curve, though single readings can be large; an effect the other way counts as inactive or inconclusive. Unless noted, % is set by controls: 0 for no effect and ±100 for the full control effect; potency is the fitted concentration of half-maximal effect.

SMILES	PK Bst	HSD17B inh	ERK AVP block	HADH2 inh	15-hLO inh	Luciferase inh
COc1cc(/C=C/C(=O)c2cccs2)cc(OC)c1OC	.	?	17.6%	.	0.9%[25.6 µM]	.
CCOCC(=O)O	.	-0.3%	-3.2%	-11.1%	-3.0%	.
Cc1onc(-c2ccccc2Cl)c1C(=O)Nc1cccc(-c2nc3ncccn3c2C)c1	>57	12.6µM*	-0.5%	-15.6%	?	-0.8%
COCCn1c(C)cc(C(=O)COC(=O)c2cc3c(s2)CCC3)c1C	>57	25.1µM*	17.5%	-5.9%	-26.6%	-5.0%
Cc1onc(-c2ccccc2Cl)c1C(=O)Nc1cccc2cccnc12	.	10.9%	9.1%	0.9%	-17.2%	0.1%
COCCn1c(C)cc(C(=O)CSc2nnc(C)s2)c1C	?	-3.5%	-12.2%	-0.7%	1.9%	10µM*
CCNc1nc(N)c(C(=O)c2ccc(Cl)s2)s1	2.17*	6.1%	3.16µM*	-1.4%	-23.7%	?
c1nc(NC2CCCCCC2)c2[nH]cnc2n1	.	31.6µM*	.	?	7.7%	0.1%
O=c1[nH]c2ccccc2nc1-c1cccs1	.	10µM*	-4.7%	13.5%	-6.6%	-4.3%
Cc1cc(C)n(-c2nc3sc4c(c3c3nnc(SCC(N)=O)n23)CC(C)(C)OC4)n1	>57	25.1µM*	-2.7%	?	2.0%	4.0%
N#CC1=C(N)Oc2n[nH]c(-c3ccc(F)cc3)c2C1c1cccnc1 (configuration not stated)	>57	-8.8%	15.8µM*	-28.2%	-10.4%	1.6%
C=CCn1c(=O)c2c(nc(-c3ccc(S(=O)(=O)O)cc3)n2C)n(C)c1=O	.	25.1µM*	-9.7%	216.9%	11.7%	-1.0%
Cc1cc(C)n(-c2nc(-n3nc(C)cc3C)c3c4c(sc3n2)COC(C)(C)C4)n1	.	?	.	6.6%	10.0%	.
Cn1c(=O)c(-c2cccs2)nc2cnc(N3CCOCC3)nc21	.	-10.3%	8.8%	-5.4%	4.5%	-2.4%[11.4 µM]
COc1ccc(CNC(=O)c2cc3c(=O)n4ccccc4nc3n(Cc3cccnc3)c2=N)cc1	>57	12.6µM*	12.8%	0.0%	-26.9%	1.9%
C#CCCCO/N=C1/C[C@@H](O)[C@@H](O)[C@@H]2[C@@H]3C(=O)N(CC)C(=O)[C@H]3CC[C@H]12	.	1.8%[11.4 µM]	29.0%[11.5 µM]	0.5%[11.4 µM]	4.4%[11.4 µM]	2.3%[11.4 µM]
CSc1nc(C)cc(Nc2ccc(O)c(CN3CCCCC3)c2)n1	.	-0.9%[11.4 µM]	-3.8%[11.5 µM]	16.9%[11.4 µM]	19.7%[11.4 µM]	3.1%[11.4 µM]
CO[C@@H]1COC(=O)[C@@H](C)NC(=O)C/C=C\[C@@H](C)[C@H](NS(=O)(=O)c2ccc(C)cc2)COC(=O)[C@H](C)NC(=O)C/C=C\[C@H]1C	.	5.4%[11.4 µM]	-16.4%[11.5 µM]	7.3%[11.4 µM]	19.5%[11.4 µM]	1.8%[11.4 µM]
COc1ccc(N(CC(O)Cn2nnc3ccccc32)S(=O)(=O)c2ccc(C)cc2)cc1 (configuration not stated)	5.7*	-3.8%	-0.9%	6.8%	-10.0%	2.1%
O=C(O)CCc1ccc(-c2cccs2)n1NC(=O)c1ccc(Cl)cc1	.	-11.5%	-18.6%	?	-17.7%[11.4 µM]	1.6%
CCCCCc1cc(O)c2c(C)cc(=O)oc2c1	.	-18.5%	-4.0%	-1.0%[11.4 µM]	-6.1%[11.4 µM]	0.6%
CC(C)(C)c1ccc(-c2noc(CCC(N)=O)n2)cc1	i	-0.6%	10.1%	8.6%	6.2%	12.6µM*
c1ccc2cc(NCNc3ccc4ccccc4c3)ccc2c1	.	3.16µM*	-23.2%[11.5 µM]	2.0%[11.4 µM]	-3.3%[11.4 µM]	-13.8%[11.4 µM]
O=C(c1ccccc1)c1nc2ccccc2[nH]c1=O	>57	2.6%	2.8%	-1.5%	7.1%	-4.3%
CCOc1ccc(NC(=O)c2ccccc2CO)cc1	.	-2.2%	17.6%	0.7%	4.0%	?
SMILES	PK Bst	HSD17B inh	ERK AVP block	HADH2 inh	15-hLO inh	Luciferase inh
CCCCNC(=O)C(c1ccc(OCC(=O)OC)c(C(=O)OC)c1)N(CCC1=CCCCC1)C(=O)CCCCCN1C(=O)NC(c2ccc(-c3ccccc3)cc2)C(C(=O)OCc2ccccc2)=C1C (configuration not stated)	.	7.5%	-16.2%	3.4%	-11.8%	.
CCCN(Cc1cc2cc(C)ccc2[nH]c1=O)C(=O)c1cccc(OC)c1	>57	?	-26.6%	-2.3%	-12.4%	-0.1%
COc1ccc(N(CC(O)CN2CCCCC2)S(=O)(=O)c2ccc(C)cc2)cc1 (configuration not stated)	>57	3.4%	-12.3%	12.6%	-21.0%	2.7%
CCOC(=O)C1=C(C)NC(=O)NC1c1ccc(OC(C)C(=O)O)c(OC)c1 (configuration not stated)	i	31.6µM*	-23.9%	0.199µM*	25.1µM*	-5.7%
NC(=O)CSc1oc(-c2ccc(F)cc2)nc1S(=O)(=O)c1ccccc1	>57	-4.0%	9.8%	-4.0%	-18.3%	-8.0%
CCc1cc(=O)oc2cc(C)c3c(C)coc3c12	>57	6.31µM*	-20.2%	9.0%	2.8%	1.2%
COc1c(OC)c2occc2c2oc(=O)ccc12	.	-2.7%	-19.3%	.	?	.
CCn1c(=N)c(C(N)=O)cc2c(=O)n3cccc(C)c3nc21	>57	3.98µM*	-4.8%	25.1µM*	-19.5%	2.0%
O=C(NC1=NCCS1)c1cc2ccccc2o1	.	-20.6%	-7.9%	4.3%[11.4 µM]	-2.4%[11.4 µM]	5.01µM*
CC1=CC(=O)CC(C)(C)[C@@]1(O)/C=C\C(C)=C\C(=O)O	.	.	.	2.7%	.	-0.8%[11.4 µM]
COC(=O)c1cc(OC)c(OC)cc1NC(=O)c1c(C)noc1C	>57	-10.3%	-8.1%	3.9%	6.7%	0.3%
O=C(NCc1cccnc1)c1cnn2ccccc12	.	25.1µM*	-6.6%	18.9%	-9.8%	-2.2%
[O-][N+]1(CC[N+]2([O-])CCCCC2)CCCCC1	.	1.8%[11.4 µM]	-20.8%[11.5 µM]	3.5%[11.4 µM]	8.9%[11.4 µM]	0.7%[11.4 µM]
CCC(=C(CC)c1ccc(O)cc1)c1ccc(O)cc1	.	-6.3%[25.6 µM]	23.4%[25.7 µM]	-11.8%[25.6 µM]	-10.1%[25.6 µM]	0.8%[25.5 µM]
Cc1ccc(-c2nc3ccccc3[nH]2)cc1NC(=O)c1ccco1	i	6.0%	-5.5%	-0.5%	18.0%	20µM*
CNCC[C@H](Oc1ccccc1OC)c1ccccc1	.	-5.7%	20.8%	2.1%	-28.3%[25.6 µM]	-2.2%
CCCCS(=O)(=O)Nc1ccc2ncn(C)c(=O)c2c1	>57	25.1µM*	-10.7%	?	5.2%	1.3%
Nc1ccn([C@H]2CC[C@@H](CO)O2)c(=O)n1	.	18.6%	25.1µM*	6.8%	-6.8%	.
CC(=O)Nc1ccc(-c2nc(C)c(C(C)=O)n2O)cc1	6.59*	?	-10.0%	-14.0%	-1.9%	-24.0%
